Results from PubChem BioAssay AID2778 (National Center for Advancing Translational Sciences (NCATS), 2010).
Results filed as inconclusive are left out. A call without a number means that no potency is given here. Calls of active or inactive are those of the source. Calls come from the whole dose curve; as a rule, active = well fitted inhibition curve with a large enough effect; inconclusive = small, poorly fitted or top-dose-only effect, or effect the other way; inactive = flat fitted curve, though single readings scatter.

molecular target: Menin (Homo sapiens) (UniProt O00255); experiment: Confirmation of Inhibitors Targeting the Menin-MLL Interaction in MLL Related Leukemias: Confirmation in an HTRF (commercial TR-FRET) Assay using His-tagged menin and biotin-labeled MLL peptide; conditions: His-menin / biotin-MLL peptide binding; series mostly up to 126 µM
Sequence (O00255 whole entry, looked up): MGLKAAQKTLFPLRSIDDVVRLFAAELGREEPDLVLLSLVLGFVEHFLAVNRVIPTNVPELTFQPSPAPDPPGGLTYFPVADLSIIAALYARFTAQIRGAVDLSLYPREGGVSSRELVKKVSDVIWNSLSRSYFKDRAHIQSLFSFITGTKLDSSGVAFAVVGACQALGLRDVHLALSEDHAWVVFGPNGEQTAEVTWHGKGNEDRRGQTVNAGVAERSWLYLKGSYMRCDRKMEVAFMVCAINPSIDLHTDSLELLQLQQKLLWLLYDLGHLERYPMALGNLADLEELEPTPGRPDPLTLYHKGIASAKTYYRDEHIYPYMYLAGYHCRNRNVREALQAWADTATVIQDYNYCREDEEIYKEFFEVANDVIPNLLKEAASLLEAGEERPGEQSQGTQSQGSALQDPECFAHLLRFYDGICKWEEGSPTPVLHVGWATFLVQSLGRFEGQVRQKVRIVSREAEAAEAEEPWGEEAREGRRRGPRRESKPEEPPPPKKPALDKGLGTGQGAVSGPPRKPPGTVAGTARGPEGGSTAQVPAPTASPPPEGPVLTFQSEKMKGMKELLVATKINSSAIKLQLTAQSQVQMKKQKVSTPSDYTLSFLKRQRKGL
In short: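 HTRF: His6-menin (200 nM) and biotin-MLL-w.t. peptide (80 nM) preincubated 15 min, then compounds 1 hr at ambient, before Eu-cryptate anti-His (3.5 nM) and streptavidin-XL665 (10 nM) for 1 h; 50 mM Tris-HCl pH 7.5, 50 mM NaCl, 1 mM DTT, BSA.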
Potency is the fitted concentration of half-maximal effect.

Compound	Potency
CCNc1ccccc1CP(=O)(c1ccccc1)c1ccccc1O (stereo not given)	89.1 µM (active)
CCOC(=O)N1CCN(CCC(=O)c2ccc(Br)cc2)CC1	inactive
O=C(N/N=C/c1cn(-c2ccccc2)nc1-c1cc2ccccc2o1)c1ccccc1Br	inactive
COc1ccccc1N(CC1CO1)S(=O)(=O)c1ccccc1 (stereo not given)	inactive
Cc1cc2c(N)cccc2nn1	inactive
O=C(CS)Nc1ccc2ccccc2c1	inactive
CN(C)/C=C(/C(=O)c1ccc(Cl)cc1)S(=O)(=O)c1ccc(Cl)cc1	inactive
Cc1nc2oc3c(NCC4CCCO4)ncnc3c2c2c1COC(C)(C)C2 (stereo not given)	inactive
O=C(N/N=C/c1cn(-c2cccs2)nc1-c1ccccc1)c1ccccc1O	inactive
CCc1nn(C)c2c(=O)c(=O)c2n(C)[nH]1	inactive
CCOc1cc(C(c2c(C)[nH][nH]c2=O)c2c(C)[nH][nH]c2=O)cc(Br)c1OC	inactive
CN(CCOc1ccc(Cl)cc1)CC(O)c1ccccc1 (stereo not given)	inactive
O=C(Nc1nnc(SCc2ccc(F)cc2)s1)c1ccc2c(c1)C(=O)N(c1ccccc1Cl)C2=O	inactive
CCCn1c(=O)c(C(=O)Nc2ccccc2C(=O)OCC)c(O)c2ccccc21	inactive
CNC[C@H](CC1CCCCC1)NC[C@H](Cc1ccccc1)NCCC12CC3CC(CC(C3)C1)C2	251 µM (active)
COc1cccc(OC)c1NC(=O)CN1CCN(C)CC1	inactive
NC(=NCCCCCCN=C(N)/N=C(\N)Nc1ccc(Cl)cc1)/N=C(\N)Nc1ccc(Cl)cc1	282 µM (active)
CCN(CC)c1nc(-c2ccc(C(=O)NN)cc2)nc(-c2ccc(C(=O)NN)cc2)n1	inactive

Compound	Potency
Cc1nn(-c2ccccc2)c2nc(N)c(C(N)=O)cc12	inactive
COc1ccc(NC(=O)NC2(C(=O)N3CCOCC3)CCCCC2)cc1	inactive
COc1cc(O)c(C(=O)c2ccccc2)cc1O	inactive
NC(=O)c1ccc(NC(=O)c2cncn2-c2ccccc2)cc1	inactive
CS(=O)(=O)c1ccc2nc(NC(=O)Nc3cccc(Cl)c3)sc2c1	112 µM (active)
CN(C)c1ccc(N=Nc2ccc(C(=O)O)cc2)cc1	inactive
NC(=O)[C@@H]1CCCNc2c(I)cc([N+](=O)[O-])cc2C(=O)N[C@@H](CCCN=C(N)N)C(=O)N[C@@H](CCCN=C(N)N)C(=O)N1	inactive
O=C(Nc1nnc(-c2ccccc2SCc2ccccc2)s1)Nc1ccccc1F	inactive
COc1cnc(-c2ccccn2)nc1N(C)c1ccccc1	inactive
O=C1CCNc2c(Cl)cc(Cl)cc21	inactive
CCn1cnc2c1c(=O)n(CC(=O)O)c(=O)n2Cc1ccccc1	inactive
CN1C[C@@H]2C[C@H]1CN2c1cc2c(cc1F)c(=O)c(C(=O)O)cn2C1CC1	inactive
CCCOc1ccc(C(=O)N2CCN(Cc3ccc4c(c3)OCO4)CC2)cc1	inactive
CCOC(=O)Cn1cnc2scc(-c3ccc(C)c(C)c3)c2c1=O	inactive
O=C(NC1CCN(c2ncccn2)CC1)c1c(F)cccc1F	inactive
C[N+]1(CCNC(=O)/C=N/O)CCCCC1	inactive
CCCc1cc(=O)oc2c3c(c(Cl)cc12)OCN(CCCO)C3	inactive
